The nature of test [1]: ATG_GRE_CIS: Attagene CIS-FACTORIAL HepG2 Assay for human Glucocorticoid Response Elements (GRE) (AID 2282947). The following applies: HepG2 GRE cis-reporter, Attagene multiplex mRNA; actives raise or lower the signal. A digest of the protocol:
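Transiently transfected HepG2 cells carrying GRE cis-reporter units (endogenous TF activity) dosed 24 h; reporter mRNA quantified by RT-PCR, 6-FAM labelling, HpaI digestion and capillary electrophoresis. Bidirectional fit versus DMSO baseline.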

Test [2] is described as follows: ATG_ISRE_CIS: Attagene CIS-FACTORIAL HepG2 Assay for human Interferon Regulatory Factor 1 (IRF1) binding to an Interferon-Stimulated Response Element (ISRE) (AID 2282948). The following applies: HepG2 ISRE cis-reporter (Attagene), mRNA transcription readout; actives raise or lower the signal. The method in brief: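 Transiently transfected HepG2 cells carrying cis-element reporter units, dosed 24 hours. Reporter mRNA quantified by RT-PCR, fluorescent primer extension, HpaI digestion and capillary electrophoresis. Bidirectional fitting relative to DMSO.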

A short description of test [3]: ATG_M_32_CIS: Attagene CIS-FACTORIAL HepG2 Assay for M32 Transcription Factor (Internal Marker) (AID 2282949).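 Further: background control marker of the multiplexed CIS panel rather than a real target.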 The following applies: HepG2 Attagene cis-factorial M32 reporter, mRNA; actives raise or lower the signal. A digest of the protocol: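 Fluorescent capillary electrophoresis peaks of HpaI-digested, FAM-labelled RT-PCR reporter products give the signal. Source: transiently transfected human liver HepG2 cells, 24 h after chemical dosing; bidirectional fitting against DMSO.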

A short description of test [4]: ATG_M_06_CIS: Attagene CIS-FACTORIAL HepG2 Assay for M06 Transcription Factor (Internal Marker) (AID 2282950). The settings on record: HepG2 Attagene CIS-FACTORIAL M06 internal marker reporter; actives raise or lower the signal. A digest of the protocol:
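Internal background marker within multiplexed cis-reporter HepG2 system. Cells transiently transfected, dosed 24 h; reporter mRNA measured by RT-PCR, HpaI digestion and capillary electrophoresis. Bidirectional fit relative to DMSO.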

Test [5] has as its target Hypoxia-inducible factor 1-alpha (Homo sapiens) (UniProt Q16665). Kind of test: ATG_HIF1a_CIS: Attagene CIS-FACTORIAL HepG2 Assay for human Hypoxia Inducible Factor 1 (HIF1A) (AID 2282951). The following applies: HepG2 Attagene cis-factorial HIF1a reporter transcription; actives raise or lower the signal. A digest of the protocol: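 Cis-element reporter constructs were transiently transfected into HepG2 cells, which were treated for 24 h; reporter RNA was reverse-transcribed, amplified, labelled and resolved by capillary electrophoresis.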

Test [6] addresses Hepatocyte nuclear factor 6 (Homo sapiens) (UniProt Q9UBC0). Kind of test: ATG_HNF6_CIS: Attagene CIS-FACTORIAL HepG2 Assay for human Hepatocyte Nuclear Factor 6 (HNF6) (AID 2282952). The following applies: HepG2 Attagene cis-factorial HNF6 reporter transcription; actives raise or lower the signal. The method in brief:
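Reporter mRNA induction or loss in HepG2 after 24 h exposure; transient cis-MRTU transfection; fragments quantified by capillary electrophoresis; bidirectional analysis, DMSO as negative control.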

A short description of test [7]: ATG_MRE_CIS: Attagene CIS-FACTORIAL HepG2 Assay for human Metal Responsive Element (MRE) (AID 2282954). The following applies: HepG2 MRE cis-reporter transcription, Attagene multiplex; actives raise or lower the signal. A digest of the protocol:
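HepG2 cells transiently transfected with cis-element-driven reporter units; mRNA measured 24 h after dosing. Reporter transcripts quantified by RT-PCR, FAM labelling, HpaI digestion and capillary electrophoresis; bidirectional fit versus DMSO.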

Test [8] in a line: ATG_PBREM_CIS: Attagene CIS-FACTORIAL HepG2 Assay for human Phenobarbital-responsive Enhancer Module (PBREM) (AID 2282955). The settings on record: HepG2 PBREM cis-reporter, Attagene multiplexed transcription; actives raise or lower the signal. The method in brief: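 Multiplexed cis-reporter readout in human hepatoma HepG2 cells; PBREM-regulated transcript quantified after 24 h exposure by fluorescent RT-PCR fragment analysis. Signal changes up or down fitted relative to DMSO.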

Test [9] has as its target Paired box protein Pax-6 (Homo sapiens) (UniProt P26367). Nature of the test: ATG_Pax6_CIS: Attagene CIS-FACTORIAL HepG2 Assay for human Paired Box 6 (PAX6) (AID 2282956). The settings on record: HepG2 CIS-FACTORIAL PAX6 reporter transcription, RNA readout; actives raise or lower the signal. The method in brief: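 HepG2 cells transiently transfected with cis-promoter-driven multiplexed reporter units sensing endogenous transcription factor activity; 24 h chemical exposure. Reporter mRNA quantified by RT-PCR, 6-FAM labelling, HpaI digestion and capillary electrophoresis; bidirectional fit versus DMSO baseline.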

Test [10] can be described thus: ATG_PXRE_CIS: Attagene CIS-FACTORIAL HepG2 Assay for human Pregnane X Receptor Element (PXRE) (AID 2282957). The following applies: HepG2 Attagene CIS-FACTORIAL PXRE reporter, mRNA; actives raise or lower the signal. A digest of the protocol:
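Transiently transfected HepG2 cells were dosed and incubated for 24 h. RNA was then isolated, DNase-treated, reverse-transcribed and reporter sequences amplified. Labeled, HpaI-digested fragments were quantified by capillary electrophoresis against DMSO.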

Test [11] can be described thus: ATG_RORE_CIS: Attagene CIS-FACTORIAL HepG2 Assay for human RAR-related Orphan Receptor Element (RORE) (AID 2282959). The following applies: HepG2 Attagene cis-factorial RORE reporter, mRNA; actives raise or lower the signal. A digest of the protocol:
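Transfect HepG2 with MRTUs; treat 24 h; extract RNA; RT with oligo(dT); PCR with reporter-specific primers; 6-FAM primer extension; HpaI digest 2 h at 37 C; capillary electrophoresis. Fit vs DMSO, bidirectional.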

Test [12] can be described thus: ATG_Sox_CIS: Attagene CIS-FACTORIAL HepG2 Assay for human SRY-box transcription factor (SOX) (AID 2282960). The following applies: HepG2 Attagene cis-factorial SOX reporter, mRNA; actives raise or lower the signal. The method in brief: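 Fluorescence-labelled cDNA fragments from reporter transcripts, sized by CE, give the signal. Cells: HepG2, transiently transfected with cis-regulated reporter units. Exposure 24 h; DMSO negative control; bidirectional curve fitting.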

Test [13] concerns the target Transcription factor Sp1 (Homo sapiens) (UniProt P08047). Kind of test: ATG_Sp1_CIS: Attagene CIS-FACTORIAL HepG2 Assay for human Specificity Protein 1 (Sp1) (AID 2282961). The following applies: HepG2 Sp1 cis-reporter transcription, actives raise or lower the signal. A digest of the protocol: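 Chemicals are dosed onto HepG2 cells transfected with multiple cis-promoter reporter constructs, and after 24 h reporter RNA is reverse-transcribed, PCR-amplified and resolved by capillary electrophoresis for fluorescence quantitation; activity is scored up or down against DMSO.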

Test [14] is described as follows: ATG_SREBP_CIS: Attagene CIS-FACTORIAL HepG2 Assay for human Sterol Regulatory Element Binding (SREBP) (AID 2282962). The settings on record: HepG2 Attagene cis-factorial SREBP reporter, mRNA; actives raise or lower the signal. A digest of the protocol:
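HepG2 cells transiently transfected with multiplexed cis-promoter reporter units sensing endogenous transcription factors; reporter mRNA measured 24 h after dosing by RT-PCR, 6-FAM labeling, HpaI digestion and capillary electrophoresis. Bidirectional fit versus DMSO.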

The target in test [15] is Signal transducer and activator of transcription 3 (Homo sapiens) (UniProt P40763). Nature of the test: ATG_STAT3_CIS: Attagene CIS-FACTORIAL HepG2 Assay for human Signal Transducer and Activator of Transcription 3 (STAT3) (AID 2282963). The following applies: HepG2, Attagene cis-factorial STAT3 reporter transcription; actives raise or lower the signal. The method in brief:
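HepG2 cells transiently transfected with multiple cis-element-driven reporter units report endogenous transcription factor activity. After 24 h compound exposure, reporter mRNA is measured by RT-PCR, 6-FAM labelling, HpaI digestion and capillary electrophoresis. Fitted bidirectionally versus DMSO.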

Test [16] in a line: ATG_TCF_b_cat_CIS: Attagene CIS-FACTORIAL HepG2 Assay for human T-Cell-Factor with beta-catenin (TCF/b-cat) (AID 2282965). The settings on record: HepG2 TCF/beta-catenin cis-reporter transcription, actives raise or lower the signal. A digest of the protocol: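 HepG2 cells transiently transfected with cis-promoter-driven multiplexed reporter units; reporter mRNA measured 24 h after dosing by RT-PCR, FAM labelling, HpaI digestion and capillary electrophoresis. Bidirectional fitting relative to DMSO baseline.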

A short description of test [17]: ATG_TAL_CIS: Attagene CIS-FACTORIAL HepG2 Assay for human TAL Basal Promoter (AID 2282966).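 Further: background control endpoint measuring basal TAL promoter reporter mRNA not a specific factor.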 The following applies: HepG2 Attagene cis-factorial TAL promoter reporter; actives raise or lower the signal. The method in brief:
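Readout: reporter mRNA, fluorescence by CE. System: HepG2, transient multi-reporter transfection, endogenous TF activity. Exposure: 24 h. Analysis: bidirectional, DMSO-normalized; background control.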

A short description of test [18]: ATG_PPRE_CIS: Attagene CIS-FACTORIAL HepG2 Assay for human Peroxisome Proliferator-activated Response Element (PPRE) (AID 2282958). The settings on record: HepG2 PPRE cis-element reporter, Attagene transcription factor profiling; actives raise or lower the signal. The method in brief:
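DMSO served as negative control and baseline for bidirectional curve fitting. Signal came from PPRE-regulated reporter mRNA in HepG2 cells, measured 24 h post-dosing by RT-PCR, 6-FAM primer extension and capillary electrophoresis.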

Test [19] is described as follows: ATG_TA_CIS: Attagene CIS-FACTORIAL HepG2 Assay for human TA Basal Promoter (AID 2282964). The settings on record: HepG2 Attagene CIS-factorial TA basal promoter reporter; actives raise or lower the signal. A digest of the protocol:
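HepG2 cells transiently transfected with multiple reporter units under cis promoter elements, reporting endogenous transcription factor activity; this endpoint tracks the TA basal promoter as background control. Reporter mRNA after 24 h dosing measured by RT-PCR/capillary electrophoresis; bidirectional fits versus DMSO.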

Test [20] deals with Heat shock factor protein 1 (Homo sapiens) (UniProt Q00613). Nature of the test: ATG_HSE_CIS: Attagene CIS-FACTORIAL HepG2 Assay for human Heat Shock Transcription Factor 1 (HSE) (AID 2282953). The settings on record: HepG2 HSE cis-reporter, Attagene RNA transcription; actives raise or lower the signal. A digest of the protocol:
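HepG2 cells transfected with cis-promoter reporter units sensing endogenous transcription factor activity; reporter mRNA quantified 24 h post-dose by RT-PCR and capillary electrophoresis of 6-FAM-labelled products. Bidirectional fitting against DMSO.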

Calls of active or inactive are those of the source. How the source made its calls: active means hit-call score of the fitted dose curve at least 0.9, where 1 is the maximum; inactive means score below 0.9.

Chain of Transcription factor Sp1 (Homo sapiens) (P08047 whole entry, looked up): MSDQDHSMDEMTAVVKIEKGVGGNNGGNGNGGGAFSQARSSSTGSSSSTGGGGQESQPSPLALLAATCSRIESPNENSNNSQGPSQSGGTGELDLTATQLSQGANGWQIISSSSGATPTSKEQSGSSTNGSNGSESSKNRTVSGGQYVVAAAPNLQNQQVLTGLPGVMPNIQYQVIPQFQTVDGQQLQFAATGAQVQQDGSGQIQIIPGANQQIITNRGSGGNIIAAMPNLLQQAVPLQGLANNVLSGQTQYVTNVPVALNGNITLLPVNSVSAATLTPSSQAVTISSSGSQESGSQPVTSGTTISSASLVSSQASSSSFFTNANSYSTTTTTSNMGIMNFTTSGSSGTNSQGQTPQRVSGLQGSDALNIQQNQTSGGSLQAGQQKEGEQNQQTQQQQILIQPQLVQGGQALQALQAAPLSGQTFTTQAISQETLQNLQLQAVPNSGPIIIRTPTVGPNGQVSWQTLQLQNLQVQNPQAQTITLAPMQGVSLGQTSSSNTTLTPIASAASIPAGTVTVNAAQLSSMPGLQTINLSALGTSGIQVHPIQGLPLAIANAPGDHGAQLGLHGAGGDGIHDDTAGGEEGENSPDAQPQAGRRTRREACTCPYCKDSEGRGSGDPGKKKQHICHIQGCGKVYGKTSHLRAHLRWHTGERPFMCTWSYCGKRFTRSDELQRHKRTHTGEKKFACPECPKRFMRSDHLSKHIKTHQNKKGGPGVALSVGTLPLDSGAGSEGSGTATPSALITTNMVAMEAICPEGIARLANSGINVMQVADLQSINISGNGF
Chain of Paired box protein Pax-6 (Homo sapiens) (P26367 whole entry, looked up): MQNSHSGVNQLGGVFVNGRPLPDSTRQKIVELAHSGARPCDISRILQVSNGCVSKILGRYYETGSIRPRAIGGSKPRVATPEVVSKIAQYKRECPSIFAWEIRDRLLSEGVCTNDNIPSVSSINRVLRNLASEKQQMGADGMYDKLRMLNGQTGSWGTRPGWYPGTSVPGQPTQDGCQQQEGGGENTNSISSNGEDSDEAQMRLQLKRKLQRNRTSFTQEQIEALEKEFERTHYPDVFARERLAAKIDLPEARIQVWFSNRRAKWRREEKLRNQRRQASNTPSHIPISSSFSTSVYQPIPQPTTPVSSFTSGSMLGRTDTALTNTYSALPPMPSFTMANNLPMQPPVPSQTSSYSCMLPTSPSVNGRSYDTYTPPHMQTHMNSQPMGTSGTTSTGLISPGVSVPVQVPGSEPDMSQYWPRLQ
Chain of Heat shock factor protein 1 (Homo sapiens) (Q00613 whole entry, looked up): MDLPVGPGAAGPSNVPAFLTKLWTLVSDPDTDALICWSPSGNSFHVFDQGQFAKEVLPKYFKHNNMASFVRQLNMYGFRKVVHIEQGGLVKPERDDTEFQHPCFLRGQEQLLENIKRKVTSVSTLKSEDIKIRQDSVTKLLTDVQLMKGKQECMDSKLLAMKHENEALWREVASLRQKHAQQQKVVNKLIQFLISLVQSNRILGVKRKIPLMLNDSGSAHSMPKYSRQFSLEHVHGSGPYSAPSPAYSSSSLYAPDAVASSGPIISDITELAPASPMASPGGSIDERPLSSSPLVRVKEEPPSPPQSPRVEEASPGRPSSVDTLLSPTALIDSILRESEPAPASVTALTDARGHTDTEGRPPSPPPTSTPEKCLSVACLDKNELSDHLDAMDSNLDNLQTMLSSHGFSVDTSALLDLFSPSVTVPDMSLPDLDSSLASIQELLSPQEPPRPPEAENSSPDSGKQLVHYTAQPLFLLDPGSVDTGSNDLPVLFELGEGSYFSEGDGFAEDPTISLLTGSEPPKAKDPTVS
Chain of Hypoxia-inducible factor 1-alpha (Homo sapiens) (Q16665 whole entry, looked up): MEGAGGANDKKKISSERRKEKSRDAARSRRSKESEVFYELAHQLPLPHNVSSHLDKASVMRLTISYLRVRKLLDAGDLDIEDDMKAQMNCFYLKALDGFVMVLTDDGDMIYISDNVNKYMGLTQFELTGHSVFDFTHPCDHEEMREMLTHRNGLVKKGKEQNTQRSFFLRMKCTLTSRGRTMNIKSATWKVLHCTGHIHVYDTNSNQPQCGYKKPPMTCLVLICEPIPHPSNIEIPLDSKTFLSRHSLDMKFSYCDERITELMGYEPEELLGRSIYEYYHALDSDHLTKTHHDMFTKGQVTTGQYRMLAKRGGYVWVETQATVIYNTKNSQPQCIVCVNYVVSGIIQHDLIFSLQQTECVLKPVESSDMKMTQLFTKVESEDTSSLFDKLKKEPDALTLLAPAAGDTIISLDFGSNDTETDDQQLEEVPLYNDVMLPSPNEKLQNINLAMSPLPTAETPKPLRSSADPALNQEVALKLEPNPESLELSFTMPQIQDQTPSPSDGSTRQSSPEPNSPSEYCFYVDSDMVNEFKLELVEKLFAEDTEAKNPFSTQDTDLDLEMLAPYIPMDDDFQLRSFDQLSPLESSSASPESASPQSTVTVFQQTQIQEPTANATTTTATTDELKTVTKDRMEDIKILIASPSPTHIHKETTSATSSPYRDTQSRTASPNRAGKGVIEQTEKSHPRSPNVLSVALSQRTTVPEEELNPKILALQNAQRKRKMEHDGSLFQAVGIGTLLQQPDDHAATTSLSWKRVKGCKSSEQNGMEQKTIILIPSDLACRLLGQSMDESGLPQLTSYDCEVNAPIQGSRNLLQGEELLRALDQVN
Chain of Signal transducer and activator of transcription 3 (Homo sapiens) (P40763 whole entry, looked up): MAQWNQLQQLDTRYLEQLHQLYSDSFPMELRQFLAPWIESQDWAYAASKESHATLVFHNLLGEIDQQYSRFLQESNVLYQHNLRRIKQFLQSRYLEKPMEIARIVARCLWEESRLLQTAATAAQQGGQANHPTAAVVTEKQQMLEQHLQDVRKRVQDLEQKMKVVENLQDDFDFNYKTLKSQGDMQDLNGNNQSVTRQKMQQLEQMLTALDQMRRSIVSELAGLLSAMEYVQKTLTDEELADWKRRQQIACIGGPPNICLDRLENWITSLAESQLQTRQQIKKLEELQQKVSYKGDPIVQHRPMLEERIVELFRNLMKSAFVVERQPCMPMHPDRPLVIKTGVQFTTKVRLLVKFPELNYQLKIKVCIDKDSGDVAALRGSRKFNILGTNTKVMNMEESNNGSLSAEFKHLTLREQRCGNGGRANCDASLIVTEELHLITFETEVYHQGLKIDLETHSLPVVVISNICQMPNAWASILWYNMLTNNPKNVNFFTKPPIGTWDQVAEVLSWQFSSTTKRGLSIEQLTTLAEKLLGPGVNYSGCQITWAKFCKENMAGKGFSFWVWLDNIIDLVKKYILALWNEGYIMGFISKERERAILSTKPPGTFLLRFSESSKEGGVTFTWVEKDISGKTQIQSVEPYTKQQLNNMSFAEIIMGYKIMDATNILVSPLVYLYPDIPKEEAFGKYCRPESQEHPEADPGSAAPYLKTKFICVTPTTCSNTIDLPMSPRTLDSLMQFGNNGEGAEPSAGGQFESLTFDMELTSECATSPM
Chain of Hepatocyte nuclear factor 6 (Homo sapiens) (Q9UBC0 whole entry, looked up, the tested form may be a part): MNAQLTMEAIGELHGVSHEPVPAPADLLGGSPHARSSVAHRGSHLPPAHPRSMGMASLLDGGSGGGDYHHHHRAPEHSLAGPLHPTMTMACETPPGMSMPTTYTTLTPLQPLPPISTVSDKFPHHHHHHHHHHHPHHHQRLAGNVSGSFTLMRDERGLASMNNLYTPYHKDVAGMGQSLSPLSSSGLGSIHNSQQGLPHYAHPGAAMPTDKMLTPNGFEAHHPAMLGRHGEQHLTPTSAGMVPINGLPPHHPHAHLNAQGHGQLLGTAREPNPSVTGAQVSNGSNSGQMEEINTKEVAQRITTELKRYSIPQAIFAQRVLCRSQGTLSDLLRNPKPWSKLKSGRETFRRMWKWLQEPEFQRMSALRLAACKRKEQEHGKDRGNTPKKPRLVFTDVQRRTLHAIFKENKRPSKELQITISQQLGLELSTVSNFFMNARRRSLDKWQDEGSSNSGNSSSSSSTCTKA

Regarding `OCCOCCOCCO`, the outcome in test [1], in [2], in test [3], in test [4], in [5] and in [6] was inactive. Also, the outcome in test [7], in [8], in test [9], in [10], in test [11] and in [12] was inactive. The call in test [13], in test [14], in test [15], in test [16] and in test [17] was inactive.

`O=c1[nH]cnc2c1ncn2[C@H]1CC[C@@H](CO)O1`: the compound was called inactive in test [1], in test [2], in [3], in test [4], in [5] and in test [6]. The call in test [7], in test [8], in [10], in test [18], in [11] and in [12] was inactive. Moreover, the outcome in test [13], in [14], in test [15], in test [19], in test [16] and in [17] was inactive.

The AC50 is the concentration at which the activity in the assay is half-maximal. `O=C(NO)C1(NS(=O)(=O)c2ccc(Oc3ccc(F)cc3)cc2)CCOCC1`: the result in test [1], in test [2], in test [3], in test [4], in test [5] and in test [6] was inactive. For the same compound, the call in test [7], in test [10], in test [18], in test [11], in test [12] and in test [13] was inactive. Also, the compound was classed as inactive in test [15], in [16] and in [17]. The AC50 in test [14] was 31.2 µM (active).

With `CNC(C)=O`, the compound was called inactive in [1], in test [2], in test [3], in test [4], in [5] and in [6]. Further, the compound was called inactive in test [7], in test [8], in [9], in test [18], in [11] and in test [12]. Also, the result in test [13], in [14], in [15], in test [19], in test [16] and in test [17] was inactive. Also, the AC50 in test [10] was 26.1 µM (active).

Consider `OCCNCCO`, for which the compound was called inactive in test [1], in [2], in [3], in test [4], in test [5] and in test [6]. In addition, the outcome in [20], in [7], in test [10], in test [12], in test [13] and in test [14] was inactive. Moreover, the call in test [15], in test [19], in [16] and in test [17] was inactive.

`OCCC(F)(F)C(F)(F)C(F)(F)C(F)(F)F`: the result in test [1], in [2], in test [3], in test [4], in [5] and in [6] was inactive. Besides, the call in test [20], in [7], in [8], in test [9], in test [10] and in [18] was inactive. Moreover, the compound was called inactive in test [11], in test [12], in [13], in test [14], in [15] and in [19]. Also, the outcome in test [16] and in test [17] was inactive.

As for `CCCOc1ccc(S(=O)(=O)N2CCN(CC)CC2)cc1-c1nc2c(CC)n(Cc3ccccn3)nc2c(=O)[nH]1`, the compound was called inactive in test [1], in test [3], in test [4], in [6], in [18] and in [12]. In addition, the compound was classed as inactive in test [13], in test [15] and in test [17]. The AC50 in [2] is 70 µM (active); in [5] it was 19.8 µM (active); in test [7], 34.8 µM (active); in [8] it was 2.66 µM (active); in [10], 1.18 µM (active); in test [11], 2.63 µM (active). Besides, the figures for the AC50 in test [14] and in test [16] were 27.5 µM (active) and 89.8 µM (active), respectively.
